Results filed as inconclusive are left out. A structure can be active in one record and inactive in another. Active and inactive are the calls of the source. Rule for the calls: active = hit-call score of the fitted dose curve at least 0.9, where 1 is the maximum; inconclusive = response in the unintended direction; inactive = score below 0.9.

Chain of human IkappaB Kinase alpha (IKKa), CHUK (gene 1147) (O15111 whole entry, looked up): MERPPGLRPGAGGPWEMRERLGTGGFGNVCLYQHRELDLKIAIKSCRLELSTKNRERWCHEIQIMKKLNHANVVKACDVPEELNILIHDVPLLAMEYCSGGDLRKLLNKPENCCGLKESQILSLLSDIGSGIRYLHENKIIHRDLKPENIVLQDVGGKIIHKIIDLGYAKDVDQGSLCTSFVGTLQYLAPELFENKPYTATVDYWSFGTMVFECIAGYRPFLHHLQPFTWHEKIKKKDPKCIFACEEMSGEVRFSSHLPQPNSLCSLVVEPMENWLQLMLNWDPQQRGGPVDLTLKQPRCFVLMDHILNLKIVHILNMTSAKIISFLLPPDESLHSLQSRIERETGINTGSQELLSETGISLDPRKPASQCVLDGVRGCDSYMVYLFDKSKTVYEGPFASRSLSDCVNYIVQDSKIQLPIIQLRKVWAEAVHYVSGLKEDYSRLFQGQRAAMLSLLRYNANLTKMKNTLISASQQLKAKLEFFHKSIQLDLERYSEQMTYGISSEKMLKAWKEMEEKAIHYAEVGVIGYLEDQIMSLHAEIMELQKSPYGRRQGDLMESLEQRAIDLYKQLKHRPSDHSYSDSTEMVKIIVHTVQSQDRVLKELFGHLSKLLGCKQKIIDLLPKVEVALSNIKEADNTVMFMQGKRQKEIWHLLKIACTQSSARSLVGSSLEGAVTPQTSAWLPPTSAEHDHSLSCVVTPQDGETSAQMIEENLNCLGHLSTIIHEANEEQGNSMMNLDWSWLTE

In the experiment the target is human IkappaB Kinase alpha (IKKa), CHUK (gene 1147) (UniProt O15111). The experiment in a line: NVS_ENZ_hIKKa: NovaScreen (NVS) Enzymatic Assay for human IkappaB Kinase alpha (IKKa) (AID 2283167). Here is the method:
NVS_ENZ_hIKKa is a biochemical, single-readout assay that uses extracted gene-proteins in a cell-free assay. Measurements were taken 1 hour after chemical dosing in a 384-well plate.NVS_ENZ_hIKKa is one of one assay component(s) measured or calculated from the NVS_ENZ_hIKKa assay. It is designed to make measurements of enzyme activity, a form of enzyme reporter, as detected with fluorescence intensity signals by Fluorescence and electrophoretic mobility shift technology.Data from the assay component NVS_ENZ_hIKKa was analyzed into 1 assay endpoint. This assay endpoint, NVS_ENZ_hIKKa, was analyzed in the positive analysis fitting direction relative to DMSO as the negative control and baseline of activity. Using a type of enzyme reporter, loss-of-signal activity can be used to understand changes in the enzymatic activity as they relate to the gene CHUK. Furthermore, this assay endpoint can be referred to as a primary readout, because this assay has produced multiple assay endpoints where this one serves a enzymatic activity function. To generalize the intended target to other relatable targets, this assay endpoint is annotated to the kinase intended target family, where the subfamily is serine/threonine kinase.
Binding assays used specific radioligands (tritiated, iodinated) with non-radioactive competitive displacement ligands in agonist or antagonist protocols (as indicated) and various reference compounds and inhibitors to titrate specific binding to receptors and transporters. Most enzyme assays (CYPs, kinases, phosphatases, proteases, HDACs) used recombinant protein and specific substrates (fluorescence mostly, some colorimetric and radioactive) and inhibitors, followed by a biochemical separation of substrate and product. All assays for the biochemical HTS were initially run in duplicate at a single concentration (10 uM for CYP450 assays and 25 uM for all others). Assay-chemical combinations meeting a pre-defined threshold (e.g., 30% inhibition and other criteria defined below) were then run in singleton concentration-response format with maximum concentration of 20 uM for CYPs and 50 uM for all others. Each assay was run with positive and negative controls, and concurrent controls on every plate. The follow-up (secondary) screen tested active chemical-pairs in concentration series, as well as a few additional assays not tested in the primary screen, some selected negative inactives, and several cases re-run in the concentration series for confirmatory purposes.
Turning to `CN(C)c1ccc(N=NS(=O)(=O)O)cc1`, the compound was called inactive.
For `CCCC(CCC)C(=O)O`, the compound was classed as inactive.
On the same count and under the same terms, as for `CCN(CC)CCNc1ccc(CNC=O)c2sc3ccc(OC)cc3c(=O)c12`, the entry is “inactive”.
A word on the AC50: it is the concentration giving half of the maximal activity seen. As for `S=C([S-])NCCNC(=S)[S-].[Mn+2]`, the AC50 was 30.1 µM (active).
Take `O=c1[nH]cnc2c1ncn2[C@H]1CC[C@@H](CO)O1`: the compound was called inactive.
With `CCCCCCCC/C=C\CCCCCCCC(=O)OC[C@@H](O)[C@H]1OC[C@H](O)[C@H]1O`, the compound was called inactive.
As for `O=C(OCCOCCOC(=O)c1ccccc1)c1ccccc1`, the call was inactive.
Same read-out and setting: as for `CC/C(=C(\c1ccccc1)c1ccc(OCCN(C)C)cc1)c1ccccc1`, the entry is “inactive”.
Take `CCCCCCCCCCCCc1ccccc1S(=O)(=O)O`: the concentration at half-maximal activity (AC50) is 31.7 µM (active).
As for `S=C(S)NCCNC(=S)S.[Mn+2].[S-]C([S-])=NCCN=C([S-])[S-].[Zn+2]`, the concentration at half-maximal activity (AC50) was 18.2 µM (active) and the call was inactive.
In the case of `CCc1c(C(=O)NN2CCCCC2)nn(-c2ccc(Cl)cc2Cl)c1-c1ccc(Br)cc1`, the result was inactive.

Values taken from PubChem BioAssay (EPA / NIEHS).
